# Legend:
# Experiment in all cases: DAPPL (digital affinity profiling via proximity ligation, sequencing); 10 mM Tris-HCl pH 7.5, 50 mM NaCl, 1 mM DTT, 4% glycerol, room temperature, 30 min; GST-TFs on glutathione beads, 16-mer random dsDNA library, 0.1% formaldehyde crosslink after washing; high values mean tight binding
# Details in all cases: protein: recombinant; tags: N-terminal GST; dsDNA, one strand shown
# FLI1 = target: T1, FLI1 (Homo sapiens, UniProt Q01543 1-452)
# T1 sequence: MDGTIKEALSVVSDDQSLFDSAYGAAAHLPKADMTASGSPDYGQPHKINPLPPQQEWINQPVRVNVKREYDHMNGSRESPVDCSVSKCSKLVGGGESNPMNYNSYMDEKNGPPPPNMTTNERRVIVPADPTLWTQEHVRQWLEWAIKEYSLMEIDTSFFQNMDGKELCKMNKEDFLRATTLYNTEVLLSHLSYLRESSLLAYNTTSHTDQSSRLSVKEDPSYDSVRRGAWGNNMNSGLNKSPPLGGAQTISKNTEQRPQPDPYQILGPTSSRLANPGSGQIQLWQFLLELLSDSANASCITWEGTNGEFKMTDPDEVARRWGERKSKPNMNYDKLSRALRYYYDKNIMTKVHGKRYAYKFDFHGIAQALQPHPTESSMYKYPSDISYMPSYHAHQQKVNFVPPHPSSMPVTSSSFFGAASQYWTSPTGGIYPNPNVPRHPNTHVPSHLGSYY
# In short: (§1)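 Binding signal is each hexamer's read frequency for a factor divided by its frequency in the tag-only sample. The factors were GST-fused human transcription factors from yeast, captured on glutathione beads, DNA-barcoded and pooled with that sample. Pools were incubated with 200 nmole of a random double-stranded 16-mer DNA library in Tris/NaCl/DTT/glycerol buffer at room temperature for 30 min, then washed, crosslinked with 0.1% formaldehyde, proximity-ligated with BsaI/T4 ligase (1 h, 37 °C), PCR-amplified and sequenced on an Illumina NextSeq500.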
# ELK1 = target: T2, ELK1 (Homo sapiens, UniProt P19419 1-428)
# T2 sequence: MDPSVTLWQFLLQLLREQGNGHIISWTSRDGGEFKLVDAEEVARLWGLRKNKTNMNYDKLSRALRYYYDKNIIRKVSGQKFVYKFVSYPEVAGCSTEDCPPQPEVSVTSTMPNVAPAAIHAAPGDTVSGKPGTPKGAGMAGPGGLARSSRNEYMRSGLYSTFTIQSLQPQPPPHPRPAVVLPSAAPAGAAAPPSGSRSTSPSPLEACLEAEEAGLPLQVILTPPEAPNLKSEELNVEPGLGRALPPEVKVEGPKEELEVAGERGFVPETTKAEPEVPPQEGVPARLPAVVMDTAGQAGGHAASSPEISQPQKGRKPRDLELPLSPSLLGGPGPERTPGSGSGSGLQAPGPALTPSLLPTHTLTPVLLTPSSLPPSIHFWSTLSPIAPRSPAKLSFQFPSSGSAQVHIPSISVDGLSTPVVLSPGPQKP
# In short: as §1
# GABPA = target: T3, GABPA (Homo sapiens, UniProt Q06546 1-454)
# T3 sequence: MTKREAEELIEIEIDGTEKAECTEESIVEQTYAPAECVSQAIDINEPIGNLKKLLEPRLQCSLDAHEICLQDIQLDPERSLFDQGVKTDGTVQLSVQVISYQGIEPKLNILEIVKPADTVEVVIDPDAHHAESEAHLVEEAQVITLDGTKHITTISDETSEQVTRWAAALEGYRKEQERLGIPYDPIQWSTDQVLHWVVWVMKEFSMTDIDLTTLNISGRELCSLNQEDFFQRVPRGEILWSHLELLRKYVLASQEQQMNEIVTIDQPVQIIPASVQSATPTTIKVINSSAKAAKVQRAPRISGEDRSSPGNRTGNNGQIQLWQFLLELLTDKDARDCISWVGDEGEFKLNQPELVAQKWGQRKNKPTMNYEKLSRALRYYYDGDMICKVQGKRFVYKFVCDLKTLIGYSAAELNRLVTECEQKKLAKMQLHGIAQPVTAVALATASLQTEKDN
# In short: as §1
# ERG = target: T4, ERG (Homo sapiens, UniProt P11308 1-479)
# T4 sequence: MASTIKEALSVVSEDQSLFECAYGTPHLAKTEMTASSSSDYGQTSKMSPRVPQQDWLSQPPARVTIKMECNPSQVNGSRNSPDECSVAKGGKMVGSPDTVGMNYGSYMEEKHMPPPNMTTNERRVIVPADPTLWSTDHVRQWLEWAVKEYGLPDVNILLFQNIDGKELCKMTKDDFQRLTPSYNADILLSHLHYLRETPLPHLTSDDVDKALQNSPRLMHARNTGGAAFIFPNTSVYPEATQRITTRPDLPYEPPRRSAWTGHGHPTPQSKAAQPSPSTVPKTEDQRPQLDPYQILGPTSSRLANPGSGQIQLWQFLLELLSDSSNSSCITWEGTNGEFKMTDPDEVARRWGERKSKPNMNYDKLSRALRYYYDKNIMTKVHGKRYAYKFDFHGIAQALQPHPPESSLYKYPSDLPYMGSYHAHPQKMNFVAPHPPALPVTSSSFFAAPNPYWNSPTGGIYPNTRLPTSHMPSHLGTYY
# In short: as §1
# ELF1 = ELF1 (Homo sapiens, UniProt P32519 1-619)
# In short: as §1
# EHF = target: T5, EHF (Homo sapiens, UniProt Q9NZC4 1-300)
# T5 sequence: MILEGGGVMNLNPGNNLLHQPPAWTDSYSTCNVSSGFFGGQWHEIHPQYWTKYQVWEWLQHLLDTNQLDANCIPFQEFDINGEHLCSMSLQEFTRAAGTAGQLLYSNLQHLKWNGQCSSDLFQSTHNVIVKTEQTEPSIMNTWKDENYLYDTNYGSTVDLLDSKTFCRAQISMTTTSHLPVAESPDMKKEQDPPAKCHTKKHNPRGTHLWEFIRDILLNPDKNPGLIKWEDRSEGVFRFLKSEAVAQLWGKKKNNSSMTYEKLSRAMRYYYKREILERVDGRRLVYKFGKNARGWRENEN
# In short: as §1
# SPI1 = SPI1 (Homo sapiens, UniProt P17947 1-270)
# In short: as §1
# SPIB = SPIB (Homo sapiens, UniProt Q01892 1-262)
# In short: as §1
# ELK3 = target: T6, ELK3 (Homo sapiens, UniProt P41970 1-407)
# T6 sequence: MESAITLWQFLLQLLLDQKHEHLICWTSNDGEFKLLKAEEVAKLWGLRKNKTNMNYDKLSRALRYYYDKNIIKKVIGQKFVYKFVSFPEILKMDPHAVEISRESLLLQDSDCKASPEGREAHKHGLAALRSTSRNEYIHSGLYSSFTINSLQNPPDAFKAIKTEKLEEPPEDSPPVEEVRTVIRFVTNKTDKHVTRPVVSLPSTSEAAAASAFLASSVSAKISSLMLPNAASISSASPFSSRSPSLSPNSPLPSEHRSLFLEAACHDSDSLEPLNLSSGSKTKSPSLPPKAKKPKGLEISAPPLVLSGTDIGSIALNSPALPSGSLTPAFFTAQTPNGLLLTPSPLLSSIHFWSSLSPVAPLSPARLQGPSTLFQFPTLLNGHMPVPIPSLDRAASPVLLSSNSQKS
# In short: as §1
# Sequence of SPIB (Q01892 whole entry): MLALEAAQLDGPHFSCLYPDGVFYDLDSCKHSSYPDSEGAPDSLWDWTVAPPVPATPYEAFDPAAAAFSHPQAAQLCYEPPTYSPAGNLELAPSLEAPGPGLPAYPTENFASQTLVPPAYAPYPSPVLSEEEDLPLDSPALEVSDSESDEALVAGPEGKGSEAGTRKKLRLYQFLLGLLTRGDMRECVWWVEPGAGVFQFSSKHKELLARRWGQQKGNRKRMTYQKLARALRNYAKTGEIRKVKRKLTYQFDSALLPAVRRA
# Sequence of ELF1 (P32519 whole entry): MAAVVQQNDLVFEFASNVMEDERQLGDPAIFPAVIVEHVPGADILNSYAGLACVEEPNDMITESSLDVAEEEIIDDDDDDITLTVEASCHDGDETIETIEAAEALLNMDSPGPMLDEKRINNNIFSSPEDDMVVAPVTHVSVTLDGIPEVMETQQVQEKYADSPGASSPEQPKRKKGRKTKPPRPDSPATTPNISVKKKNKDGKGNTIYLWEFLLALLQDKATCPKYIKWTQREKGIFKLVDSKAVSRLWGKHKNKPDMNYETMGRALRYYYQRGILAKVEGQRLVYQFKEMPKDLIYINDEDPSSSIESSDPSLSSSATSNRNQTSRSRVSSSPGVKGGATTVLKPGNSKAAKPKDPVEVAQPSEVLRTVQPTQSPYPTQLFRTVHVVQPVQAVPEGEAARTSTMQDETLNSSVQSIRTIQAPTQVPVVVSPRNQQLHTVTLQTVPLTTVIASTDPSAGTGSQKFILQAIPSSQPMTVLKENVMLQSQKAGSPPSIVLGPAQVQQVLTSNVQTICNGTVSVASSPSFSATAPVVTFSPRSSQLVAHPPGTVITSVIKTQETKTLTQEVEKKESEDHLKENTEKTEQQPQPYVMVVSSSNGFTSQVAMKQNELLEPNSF
sequence,measurement,setting,value
AGAAGC,binding signal,FLI1,"1.11 fold enrichment (6-mer frequency, TF over GST control)"
same,binding signal,ELK1,"1.15 fold enrichment (6-mer frequency, TF over GST control)"
same,binding signal,GABPA,"1.12 fold enrichment (6-mer frequency, TF over GST control)"
same,binding signal,ERG,"1.16 fold enrichment (6-mer frequency, TF over GST control)"
same,binding signal,ELF1,"1.08 fold enrichment (6-mer frequency, TF over GST control)"
same,binding signal,EHF,"1.21 fold enrichment (6-mer frequency, TF over GST control)"
same,binding signal,SPI1,"1.22 fold enrichment (6-mer frequency, TF over GST control)"
same,binding signal,SPIB,"1.15 fold enrichment (6-mer frequency, TF over GST control)"
same,binding signal,ELK3,"1.1 fold enrichment (6-mer frequency, TF over GST control)"

# Source: PMC7862700, “An all-to-all approach to the identification of sequence-specific readers for epigenetic DNA modifications on cytosine”
